# Source: PMC7862700, “An all-to-all approach to the identification of sequence-specific readers for epigenetic DNA modifications on cytosine”
# Key:
# Experiment in all cases: DAPPL (digital affinity profiling via proximity ligation, sequencing); 10 mM Tris-HCl pH 7.5, 50 mM NaCl, 1 mM DTT, 4% glycerol, room temperature, 30 min; GST-TFs on glutathione beads, 16-mer random dsDNA library, 0.1% formaldehyde crosslink after washing; high values mean tight binding
# FLI1 = target: T1, FLI1 (Homo sapiens, UniProt Q01543 1-452); settings: protein: recombinant; tags: N-terminal GST; dsDNA, one strand shown
# T1 sequence: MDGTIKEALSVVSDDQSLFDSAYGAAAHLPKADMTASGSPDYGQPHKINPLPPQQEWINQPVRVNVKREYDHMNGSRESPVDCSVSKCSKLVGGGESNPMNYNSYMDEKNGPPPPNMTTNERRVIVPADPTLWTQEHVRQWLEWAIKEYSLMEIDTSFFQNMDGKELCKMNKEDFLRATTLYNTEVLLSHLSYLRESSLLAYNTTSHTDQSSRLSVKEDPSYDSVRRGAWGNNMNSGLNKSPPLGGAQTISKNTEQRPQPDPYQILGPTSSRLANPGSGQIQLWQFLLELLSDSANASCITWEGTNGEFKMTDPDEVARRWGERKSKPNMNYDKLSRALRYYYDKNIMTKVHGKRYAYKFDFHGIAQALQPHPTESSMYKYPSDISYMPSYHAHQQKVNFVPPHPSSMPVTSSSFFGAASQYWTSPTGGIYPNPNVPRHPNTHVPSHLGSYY
# In short: (§1)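 A tag-only sample was pooled with DNA-barcoded human transcription factors that had been expressed in yeast as GST fusions and captured on glutathione beads. The pools were incubated for 30 min at room temperature with 200 nmole of a random double-stranded 16-mer DNA library in Tris/NaCl/DTT/glycerol buffer, then washed, crosslinked with 0.1% formaldehyde, proximity-ligated (BsaI/T4 ligase, 1 h, 37 °C), PCR-amplified and sequenced on an Illumina NextSeq500. Binding signal is each hexamer's read frequency for a factor divided by its frequency for the tag-only sample.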
# ELK1 = target: T2, ELK1 (Homo sapiens, UniProt P19419 1-428); settings: protein: recombinant; tags: N-terminal GST; dsDNA, one strand shown
# T2 sequence: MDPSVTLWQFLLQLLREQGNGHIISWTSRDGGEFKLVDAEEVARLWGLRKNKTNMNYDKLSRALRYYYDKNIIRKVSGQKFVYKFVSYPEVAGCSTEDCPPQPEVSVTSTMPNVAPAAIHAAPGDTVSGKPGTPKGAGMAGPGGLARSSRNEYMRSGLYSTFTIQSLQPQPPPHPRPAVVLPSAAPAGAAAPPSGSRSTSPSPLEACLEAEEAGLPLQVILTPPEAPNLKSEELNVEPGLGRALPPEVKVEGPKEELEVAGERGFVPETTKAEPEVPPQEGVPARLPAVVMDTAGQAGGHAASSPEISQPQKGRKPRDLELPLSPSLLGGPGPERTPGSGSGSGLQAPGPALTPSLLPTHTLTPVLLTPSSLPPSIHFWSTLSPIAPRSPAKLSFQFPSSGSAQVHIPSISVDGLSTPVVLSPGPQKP
# In short: as §1
# GABPA = target: T3, GABPA (Homo sapiens, UniProt Q06546 1-454); settings: protein: recombinant; tags: N-terminal GST; dsDNA, one strand shown
# T3 sequence: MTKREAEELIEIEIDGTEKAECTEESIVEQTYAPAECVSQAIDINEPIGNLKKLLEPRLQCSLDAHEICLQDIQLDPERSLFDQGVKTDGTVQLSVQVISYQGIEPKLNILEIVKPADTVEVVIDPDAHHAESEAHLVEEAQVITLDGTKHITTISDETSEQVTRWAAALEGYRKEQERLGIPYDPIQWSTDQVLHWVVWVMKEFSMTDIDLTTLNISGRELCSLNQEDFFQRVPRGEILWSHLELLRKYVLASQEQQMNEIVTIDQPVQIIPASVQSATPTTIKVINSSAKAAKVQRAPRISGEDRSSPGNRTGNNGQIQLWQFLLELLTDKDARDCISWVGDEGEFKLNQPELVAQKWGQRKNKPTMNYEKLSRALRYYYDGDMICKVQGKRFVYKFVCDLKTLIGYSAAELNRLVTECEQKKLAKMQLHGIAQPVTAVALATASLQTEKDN
# In short: as §1
# ERG = target: T4, ERG (Homo sapiens, UniProt P11308 1-479); settings: protein: recombinant; tags: N-terminal GST; dsDNA, one strand shown
# T4 sequence: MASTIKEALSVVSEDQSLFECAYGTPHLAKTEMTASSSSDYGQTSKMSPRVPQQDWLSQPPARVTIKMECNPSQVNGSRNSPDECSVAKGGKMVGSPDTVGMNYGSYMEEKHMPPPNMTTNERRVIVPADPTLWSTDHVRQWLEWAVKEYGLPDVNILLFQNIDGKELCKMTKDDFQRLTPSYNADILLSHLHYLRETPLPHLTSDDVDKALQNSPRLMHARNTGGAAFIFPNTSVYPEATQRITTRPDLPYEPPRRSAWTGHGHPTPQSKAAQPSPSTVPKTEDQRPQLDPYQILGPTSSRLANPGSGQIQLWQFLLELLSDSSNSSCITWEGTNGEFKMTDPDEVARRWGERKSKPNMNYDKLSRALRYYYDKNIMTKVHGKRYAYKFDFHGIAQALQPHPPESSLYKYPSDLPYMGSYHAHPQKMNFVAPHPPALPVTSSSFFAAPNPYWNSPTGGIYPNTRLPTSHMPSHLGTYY
# In short: as §1
# ELF1 = ELF1 (Homo sapiens, UniProt P32519 1-619); settings: protein: recombinant; tags: N-terminal GST; dsDNA, one strand shown
# Chain of ELF1 (P32519 whole entry): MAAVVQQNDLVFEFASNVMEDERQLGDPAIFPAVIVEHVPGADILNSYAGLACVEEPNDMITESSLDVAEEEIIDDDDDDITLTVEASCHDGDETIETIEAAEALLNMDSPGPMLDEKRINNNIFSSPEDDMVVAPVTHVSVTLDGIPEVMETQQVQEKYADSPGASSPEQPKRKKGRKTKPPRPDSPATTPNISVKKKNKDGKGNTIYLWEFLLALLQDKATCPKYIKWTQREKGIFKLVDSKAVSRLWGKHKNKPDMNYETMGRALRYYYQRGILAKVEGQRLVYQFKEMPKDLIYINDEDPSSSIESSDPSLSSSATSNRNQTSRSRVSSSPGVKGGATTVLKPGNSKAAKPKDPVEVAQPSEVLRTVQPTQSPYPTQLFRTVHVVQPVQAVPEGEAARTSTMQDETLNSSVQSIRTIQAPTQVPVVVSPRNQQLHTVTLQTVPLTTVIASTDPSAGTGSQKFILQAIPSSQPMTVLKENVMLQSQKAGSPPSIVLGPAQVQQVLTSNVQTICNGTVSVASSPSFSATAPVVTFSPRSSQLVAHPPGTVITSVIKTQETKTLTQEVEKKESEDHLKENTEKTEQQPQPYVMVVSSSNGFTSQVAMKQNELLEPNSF
# In short: as §1
# EHF = target: T5, EHF (Homo sapiens, UniProt Q9NZC4 1-300); settings: protein: recombinant; tags: N-terminal GST; dsDNA, one strand shown
# T5 sequence: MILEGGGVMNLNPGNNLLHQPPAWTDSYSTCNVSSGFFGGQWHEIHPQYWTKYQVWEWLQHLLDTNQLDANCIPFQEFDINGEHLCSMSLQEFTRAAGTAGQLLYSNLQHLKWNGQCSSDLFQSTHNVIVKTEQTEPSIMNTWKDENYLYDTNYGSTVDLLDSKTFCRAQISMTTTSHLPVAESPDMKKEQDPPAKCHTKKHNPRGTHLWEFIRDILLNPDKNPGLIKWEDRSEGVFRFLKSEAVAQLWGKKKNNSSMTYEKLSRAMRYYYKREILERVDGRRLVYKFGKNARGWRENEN
# In short: as §1
# SPI1 = SPI1 (Homo sapiens, UniProt P17947 1-270); settings: protein: recombinant; tags: N-terminal GST; dsDNA, one strand shown
# In short: as §1
# SPIB = SPIB (Homo sapiens, UniProt Q01892 1-262); settings: protein: recombinant; tags: N-terminal GST; dsDNA, one strand shown
# Chain of SPIB (Q01892 whole entry): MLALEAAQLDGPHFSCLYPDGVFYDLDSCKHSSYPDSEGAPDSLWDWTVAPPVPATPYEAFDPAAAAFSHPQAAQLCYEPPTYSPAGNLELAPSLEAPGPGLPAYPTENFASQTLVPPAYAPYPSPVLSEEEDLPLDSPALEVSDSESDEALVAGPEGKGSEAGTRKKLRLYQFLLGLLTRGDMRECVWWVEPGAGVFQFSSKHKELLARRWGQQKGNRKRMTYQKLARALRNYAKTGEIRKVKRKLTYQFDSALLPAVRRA
# In short: as §1
# ELK3 = target: T6, ELK3 (Homo sapiens, UniProt P41970 1-407); settings: protein: recombinant; tags: N-terminal GST; dsDNA, one strand shown
# T6 sequence: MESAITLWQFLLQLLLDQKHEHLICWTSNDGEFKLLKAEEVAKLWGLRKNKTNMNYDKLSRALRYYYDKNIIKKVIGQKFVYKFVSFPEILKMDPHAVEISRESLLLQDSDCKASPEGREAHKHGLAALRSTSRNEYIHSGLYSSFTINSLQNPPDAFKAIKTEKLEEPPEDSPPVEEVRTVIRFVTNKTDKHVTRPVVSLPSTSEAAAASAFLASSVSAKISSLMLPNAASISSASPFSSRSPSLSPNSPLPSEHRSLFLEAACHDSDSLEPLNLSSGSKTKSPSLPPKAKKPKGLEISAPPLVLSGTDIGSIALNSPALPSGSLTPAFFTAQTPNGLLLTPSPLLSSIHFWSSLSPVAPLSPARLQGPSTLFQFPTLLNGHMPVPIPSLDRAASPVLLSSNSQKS
# In short: as §1
# FEV = target: T7, FEV (Homo sapiens, UniProt Q99581 1-238); settings: protein: recombinant; tags: N-terminal GST; dsDNA, one strand shown
# T7 sequence: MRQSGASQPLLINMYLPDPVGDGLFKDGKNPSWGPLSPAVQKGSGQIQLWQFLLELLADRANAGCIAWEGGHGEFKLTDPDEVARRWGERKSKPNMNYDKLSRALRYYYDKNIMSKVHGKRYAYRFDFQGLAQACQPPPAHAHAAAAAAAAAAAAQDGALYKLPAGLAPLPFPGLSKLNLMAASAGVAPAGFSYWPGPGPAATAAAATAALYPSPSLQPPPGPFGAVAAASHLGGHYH
# In short: as §1
# ETV5 = ETV5 (Homo sapiens, UniProt P41161 1-510); settings: protein: recombinant; tags: N-terminal GST; dsDNA, one strand shown
# Chain of ETV5 (P41161 whole entry): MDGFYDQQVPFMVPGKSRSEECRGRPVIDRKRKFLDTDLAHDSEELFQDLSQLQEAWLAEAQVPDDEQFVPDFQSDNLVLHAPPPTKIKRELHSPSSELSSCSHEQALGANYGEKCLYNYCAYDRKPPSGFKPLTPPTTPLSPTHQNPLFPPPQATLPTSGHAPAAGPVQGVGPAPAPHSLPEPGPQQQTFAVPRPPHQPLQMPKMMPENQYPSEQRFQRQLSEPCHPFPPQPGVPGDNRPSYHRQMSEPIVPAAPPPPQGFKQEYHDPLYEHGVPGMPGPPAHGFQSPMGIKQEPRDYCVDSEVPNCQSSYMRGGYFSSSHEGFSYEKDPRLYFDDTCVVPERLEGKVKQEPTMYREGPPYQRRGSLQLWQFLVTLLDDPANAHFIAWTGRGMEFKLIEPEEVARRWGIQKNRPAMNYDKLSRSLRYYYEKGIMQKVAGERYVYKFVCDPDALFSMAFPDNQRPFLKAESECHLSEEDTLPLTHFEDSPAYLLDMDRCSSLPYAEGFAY
# In short: as §1
# HSF1 = HSF1 (Homo sapiens, UniProt Q00613 1-529); settings: protein: recombinant; tags: N-terminal GST; chain copies: 3; dsDNA, one strand shown
# Chain of HSF1 (Q00613 whole entry): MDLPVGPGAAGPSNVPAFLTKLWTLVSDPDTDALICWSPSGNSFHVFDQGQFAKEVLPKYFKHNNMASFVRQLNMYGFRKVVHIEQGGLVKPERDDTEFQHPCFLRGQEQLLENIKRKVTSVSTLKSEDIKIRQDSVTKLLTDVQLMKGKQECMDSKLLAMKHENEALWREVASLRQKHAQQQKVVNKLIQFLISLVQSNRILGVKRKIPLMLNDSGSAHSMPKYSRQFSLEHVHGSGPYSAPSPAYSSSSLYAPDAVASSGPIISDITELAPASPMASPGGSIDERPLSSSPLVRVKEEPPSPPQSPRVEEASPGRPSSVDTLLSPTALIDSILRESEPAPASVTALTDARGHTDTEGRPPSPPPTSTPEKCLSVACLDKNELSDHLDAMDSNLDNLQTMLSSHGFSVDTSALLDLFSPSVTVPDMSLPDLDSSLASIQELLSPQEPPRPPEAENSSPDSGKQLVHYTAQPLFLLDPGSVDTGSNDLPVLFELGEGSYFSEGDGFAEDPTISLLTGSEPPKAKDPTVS
# In short: as §1
# SPIC = target: T8, SPIC (Homo sapiens, UniProt Q8N5J4 1-248); settings: protein: recombinant; tags: N-terminal GST; dsDNA, one strand shown
# T8 sequence: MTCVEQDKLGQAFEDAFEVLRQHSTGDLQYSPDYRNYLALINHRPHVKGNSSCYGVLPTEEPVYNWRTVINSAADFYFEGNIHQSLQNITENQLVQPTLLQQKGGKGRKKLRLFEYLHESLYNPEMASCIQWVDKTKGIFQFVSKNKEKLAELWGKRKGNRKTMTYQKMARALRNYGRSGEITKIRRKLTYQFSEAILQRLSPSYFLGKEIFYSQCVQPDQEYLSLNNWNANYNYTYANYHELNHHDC
# In short: as §1
# ELF4 = ELF4 (Homo sapiens, UniProt Q99607 1-663); settings: protein: recombinant; tags: N-terminal GST; dsDNA, one strand shown
# Chain of ELF4 (Q99607 whole entry): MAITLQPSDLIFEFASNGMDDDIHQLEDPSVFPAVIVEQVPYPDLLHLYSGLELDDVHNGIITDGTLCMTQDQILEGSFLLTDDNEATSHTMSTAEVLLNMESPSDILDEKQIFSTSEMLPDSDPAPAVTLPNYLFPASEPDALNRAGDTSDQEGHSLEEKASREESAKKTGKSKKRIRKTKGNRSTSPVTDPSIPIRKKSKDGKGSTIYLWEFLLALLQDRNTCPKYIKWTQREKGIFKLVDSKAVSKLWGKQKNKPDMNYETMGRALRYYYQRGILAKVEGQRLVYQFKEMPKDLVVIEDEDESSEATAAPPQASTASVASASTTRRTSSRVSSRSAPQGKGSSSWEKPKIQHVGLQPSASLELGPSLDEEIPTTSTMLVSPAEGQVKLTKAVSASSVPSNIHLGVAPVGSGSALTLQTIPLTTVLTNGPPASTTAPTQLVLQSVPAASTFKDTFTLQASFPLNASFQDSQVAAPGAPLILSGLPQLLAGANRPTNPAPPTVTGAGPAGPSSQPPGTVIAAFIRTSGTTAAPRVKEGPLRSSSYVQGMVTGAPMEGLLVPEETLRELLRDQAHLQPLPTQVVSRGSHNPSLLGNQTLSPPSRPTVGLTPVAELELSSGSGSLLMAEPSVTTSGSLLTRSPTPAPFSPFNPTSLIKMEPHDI
# In short: as §1
# ELK4 = target: T9, ELK4 (Homo sapiens, UniProt P28324-2 1-405); settings: protein: recombinant; tags: N-terminal GST; dsDNA, one strand shown
# T9 sequence: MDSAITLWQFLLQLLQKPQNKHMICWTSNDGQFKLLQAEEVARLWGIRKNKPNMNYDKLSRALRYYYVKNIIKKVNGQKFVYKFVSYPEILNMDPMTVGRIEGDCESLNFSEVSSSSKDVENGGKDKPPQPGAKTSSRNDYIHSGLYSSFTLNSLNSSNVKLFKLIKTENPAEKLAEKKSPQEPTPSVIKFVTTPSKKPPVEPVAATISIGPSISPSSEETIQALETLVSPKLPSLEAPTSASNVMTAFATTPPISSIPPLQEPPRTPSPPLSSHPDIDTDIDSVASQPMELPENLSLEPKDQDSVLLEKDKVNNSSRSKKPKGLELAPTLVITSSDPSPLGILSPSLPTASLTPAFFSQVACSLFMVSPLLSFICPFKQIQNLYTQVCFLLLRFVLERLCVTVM
# In short: as §1
# ETV2 = target: T10, ETV2 (Homo sapiens, UniProt O00321 1-342); settings: protein: recombinant; tags: N-terminal GST; dsDNA, one strand shown
# T10 sequence: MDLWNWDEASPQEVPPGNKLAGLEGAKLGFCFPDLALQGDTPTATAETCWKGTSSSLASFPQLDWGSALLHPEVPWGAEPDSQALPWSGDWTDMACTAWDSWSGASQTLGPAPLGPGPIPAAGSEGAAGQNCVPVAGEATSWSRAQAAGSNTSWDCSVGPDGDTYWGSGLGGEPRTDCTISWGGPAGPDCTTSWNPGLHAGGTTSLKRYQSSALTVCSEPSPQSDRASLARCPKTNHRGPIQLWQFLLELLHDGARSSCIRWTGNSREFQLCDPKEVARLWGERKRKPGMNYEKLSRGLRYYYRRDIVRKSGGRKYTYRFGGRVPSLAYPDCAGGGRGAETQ
# In short: as §1
# ELF3 = target: T11, ELF3 (Homo sapiens, UniProt P78545 1-371); settings: protein: recombinant; tags: N-terminal GST; dsDNA, one strand shown
# T11 sequence: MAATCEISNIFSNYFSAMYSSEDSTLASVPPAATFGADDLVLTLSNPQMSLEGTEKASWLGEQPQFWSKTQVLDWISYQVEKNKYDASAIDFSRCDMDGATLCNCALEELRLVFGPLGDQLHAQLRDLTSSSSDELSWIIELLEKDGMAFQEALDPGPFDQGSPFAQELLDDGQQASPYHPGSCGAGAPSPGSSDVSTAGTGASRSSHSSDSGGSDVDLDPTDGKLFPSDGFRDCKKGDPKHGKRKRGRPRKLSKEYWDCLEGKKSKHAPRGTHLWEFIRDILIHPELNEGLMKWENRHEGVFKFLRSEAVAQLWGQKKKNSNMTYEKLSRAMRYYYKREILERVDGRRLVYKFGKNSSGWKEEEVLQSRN
# In short: as §1
# CRX = CRX (Homo sapiens, UniProt O43186 1-299); settings: protein: recombinant; tags: N-terminal GST; dsDNA, one strand shown
# Chain of CRX (O43186 whole entry): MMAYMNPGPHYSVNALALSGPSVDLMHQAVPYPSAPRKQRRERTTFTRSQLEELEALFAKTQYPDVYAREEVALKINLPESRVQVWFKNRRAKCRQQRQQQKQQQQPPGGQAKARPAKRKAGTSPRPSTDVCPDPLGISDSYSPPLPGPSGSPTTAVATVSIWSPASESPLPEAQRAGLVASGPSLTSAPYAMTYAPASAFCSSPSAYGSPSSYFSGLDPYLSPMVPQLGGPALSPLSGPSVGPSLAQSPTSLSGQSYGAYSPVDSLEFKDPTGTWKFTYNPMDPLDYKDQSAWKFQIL
# In short: as §1
# ETV1 = ETV1 (Homo sapiens, UniProt P50549 1-477); settings: protein: recombinant; tags: N-terminal GST; dsDNA, one strand shown
# Chain of ETV1 (P50549 whole entry): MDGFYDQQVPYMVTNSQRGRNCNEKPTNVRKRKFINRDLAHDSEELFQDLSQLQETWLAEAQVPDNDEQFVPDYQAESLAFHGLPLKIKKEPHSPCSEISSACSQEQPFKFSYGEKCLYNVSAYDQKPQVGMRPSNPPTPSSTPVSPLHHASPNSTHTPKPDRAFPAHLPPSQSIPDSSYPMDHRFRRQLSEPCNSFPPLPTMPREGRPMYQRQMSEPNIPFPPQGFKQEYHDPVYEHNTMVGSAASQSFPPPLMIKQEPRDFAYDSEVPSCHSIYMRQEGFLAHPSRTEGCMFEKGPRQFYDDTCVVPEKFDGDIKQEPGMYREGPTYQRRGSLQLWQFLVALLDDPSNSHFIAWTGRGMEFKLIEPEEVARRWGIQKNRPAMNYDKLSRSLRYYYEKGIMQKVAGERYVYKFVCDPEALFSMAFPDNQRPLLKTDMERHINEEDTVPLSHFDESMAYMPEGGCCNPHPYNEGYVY
# In short: as §1
sequence,measurement,setting,value
AAAAAC,binding signal,FLI1,"1.31 fold enrichment (6-mer frequency, TF over GST control)"
same,binding signal,ELK1,"1.12 fold enrichment (6-mer frequency, TF over GST control)"
same,binding signal,GABPA,"1.26 fold enrichment (6-mer frequency, TF over GST control)"
same,binding signal,ERG,"1.26 fold enrichment (6-mer frequency, TF over GST control)"
same,binding signal,ELF1,"1.23 fold enrichment (6-mer frequency, TF over GST control)"
same,binding signal,EHF,"1.28 fold enrichment (6-mer frequency, TF over GST control)"
same,binding signal,SPI1,"1.46 fold enrichment (6-mer frequency, TF over GST control)"
same,binding signal,SPIB,"1.24 fold enrichment (6-mer frequency, TF over GST control)"
same,binding signal,ELK3,"1.31 fold enrichment (6-mer frequency, TF over GST control)"
same,binding signal,FEV,"1.28 fold enrichment (6-mer frequency, TF over GST control)"
same,binding signal,ETV5,"1.26 fold enrichment (6-mer frequency, TF over GST control)"
same,binding signal,HSF1,"1.19 fold enrichment (6-mer frequency, TF over GST control)"
same,binding signal,SPIC,"1.27 fold enrichment (6-mer frequency, TF over GST control)"
same,binding signal,ELF4,"1.31 fold enrichment (6-mer frequency, TF over GST control)"
same,binding signal,ELK4,"1.14 fold enrichment (6-mer frequency, TF over GST control)"
same,binding signal,ETV2,"1.32 fold enrichment (6-mer frequency, TF over GST control)"
same,binding signal,ELF3,"1.3 fold enrichment (6-mer frequency, TF over GST control)"
same,binding signal,CRX,"1.16 fold enrichment (6-mer frequency, TF over GST control)"
same,binding signal,ETV1,"1.27 fold enrichment (6-mer frequency, TF over GST control)"
